Measured values published in PubChem BioAssay (NCI).
The panel holds about 83,000 compounds, 20% with a hit somewhere; the sample as a whole holds those more often.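 Single-concentration screen, 48 h exposure, 96-well plates. Endpoint: percent growth. Below 10 = active.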 Unmarked numbers belong to inactive results. Calls of active or inactive are those of the source.

system: A549/ATCC NSCLC; assay: NCI-60 one-dose screen, 48 h (100 = growth as untreated, 0 = no growth, -100 = all killed); conditions: 10 µM unless noted

Structure (SMILES) | growth
NC(=O)CC1C=CCC1 (stereo not drawn) | 80.1%
CC(=O)Nc1ccc(C=Nc2ccc3ccccc3c2)cc1 | 106%
O=[N+]([O-])c1ccc(O)c(-c2nc3ccccc3s2)c1 | 84.2%
CCOC(=O)c1nn(C2CCCCO2)c2ccc(NC(=O)Cn3nnc4ccccc43)cc12 (stereo not drawn) | 102%
COC(=O)c1cc2c(=O)[nH]cc3c2c(n1)CCC3 | 101%
CCCCCn1c(C)cc(/C=C\c2ccc3cc(C)ccc3[n+]2C)c1C | -84.5% (active)
O=c1[nH]c2cc(Cl)c(Cl)cc2n2cc3ncccc3c12 | 91.2%
c1nc(N2CCOCC2)c2[nH]ccc2n1 | 99.9%
CCCC[C@@H](C=O)NC(=O)[C@H](CC(C)C)NC(=O)[C@H](CC(C)C)NC(=O)OCc1ccccc1 | 71.3%
CNC(=O)c1cc(Oc2ccc3nc(NC(=O)c4ccc5ncccc5c4)sc3c2)ccn1 | 76.5%
CC(C)(C)OC(=O)N1C=C/C(=C\Cn2cc(-c3ccccc3)nn2)CC1 | 83.8%
CC[C@@H]1NC(=O)[C@@H]2CCCCN2C(=O)[C@@H]2CCCN2C(=O)[C@@H](NC(=O)[C@H](Cc2cc(F)cc(F)c2)NC(=O)Nc2ccc(C3CC3)cc2F)[C@H](C)OC(=O)[C@@H]2C[C@@H](C)CN2C1=O | 19.9%
CCCSc1nc(N)nc2nc[nH]c12 | 105%
O=C(Nc1ccc(F)cc1)c1ccccc1 | 99.6%
COc1ccc(-c2ccc(NNC(=O)c3ccc(F)cc3)nn2)cc1OC | 72.4%
COc1ccc(C(=O)CSc2nnc(-c3cc(-c4ccccc4)nc4ccccc34)o2)cc1 | 98%
O=C(O)c1cc([N+](=O)[O-])ccc1Br | 101%
O=C(Nc1ccc(Oc2ccc(F)cc2)c(Cl)c1)c1cccnn1 | 65.5%
Cc1cc(-c2ccc(N=Nc3c(S(=O)(=O)O)cc4cc(S(=O)(=O)O)cc(N)c4c3O)c(C)c2)ccc1N=Nc1cc(S(=O)(=O)O)c2ccccc2c1O | 97.2%

Structure (SMILES) | growth
COc1cc2c(cc1OCCCN1CCN(CCCOc3cc4c(cc3OC)C(=O)N3C[C@H](F)C[C@H]3C=N4)CC1)N=C[C@@H]1C[C@@H](F)CN1C2=O | 6.52% (active)
Cc1nc(Cl)cc(N(c2cc(Cl)nc(C)n2)c2ncc(C(=O)Nc3c(C)cccc3Cl)s2)n1 | 50.5%
Cn1cc(-c2noc(-c3cn(C)c4ncc(Br)cc34)n2)c2cc(Cl)ccc21 | 96.6%
C=C(C)[C@@H]1CC[C@]2(C(N)=O)CC[C@]3(C)[C@H](CC[C@@H]4[C@@]5(C)C/C(=C/c6cccnc6)[C@H](O)C(C)(C)[C@@H]5CC[C@]43C)[C@@H]12 | 23.1% [100 µM]
Nc1nc(Nc2ccccc2)c2ncn(Cc3ccc4c(c3)OCO4)c2n1 | 42%
C[n+]1c2ccccc2nc2c(N)cc(N)cc21 | 82%
CCOC(=O)c1cc(C(=O)c2ccc(OC)c(OC)c2)n2ccc(-c3ccccn3)cc12 | 47.5%
O=C(NNc1ccc(-c2ccccc2)nn1)c1ccccc1 | 106%
CCOC(=O)c1nc2c3ccccc3ccn2c1C(=O)OC | 92.8%
c1cc2ccc3cc2cc1CNCCN1CCNCc2ccc4ccc(cc4c2)CNCCN(CCNC3)CCNCc2ccc3ccc(cc3c2)CNCC1 | 2.2% (active)
Cn1cc(-c2nnc(-c3cn(C)c4ncc(Br)cc34)s2)c2cc(Br)ccc21 | 94.4%
O=C1/C(=C/c2cccc(OCc3ccccc3)c2)Oc2cc(OCCN3CCCCC3)ccc21 | 79.5%
CN(Cc1cccc(C(F)(F)F)c1)C(=O)[C@@H](CC(=O)N1CCC(N2CCCCC2)CC1)N1C(=O)[C@@H](N2C(=O)OC[C@@H]2c2ccccc2)[C@H]1/C=C/c1ccccc1 | 80.6%
Cc1cc(NN=C(c2ccc(O)cc2)c2ccc(O)cc2)c([N+](=O)[O-])cc1[N+](=O)[O-] | 11.8%
CCOC(=O)CCC[P+](c1ccccc1)(c1ccccc1)c1ccccc1 | 90.7%
CCN(CC)c1ccc(/C=C/c2ccc3cc(C)ccc3[n+]2CC)cc1 | 8.77% (active)
O=C(N/N=C/c1ccc([N+](=O)[O-])cc1)c1ccc(Br)o1 | 92.7%
CC(C)C1=NOC(=O)C1=Cc1cn(-c2ccccc2)nc1-c1ccc(Br)cc1 | 98.2%
COc1ncnc2c(-c3ccccc3)cn(COCc3ccccc3)c12 | 51.1%
